Here are results for five molecules from PubChem BioAssay.

The source made the active and inactive calls. Unless noted, no rule for the calls is given here.

The nature of experiment [1]: compounds binding Alexa647 anti-His antibody – biochemical, small-molecule microarray, 635 nm fluorescence, artefact control for SMM control protein annotation, primary screen (AID 1128).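 Also: score merges feature fluorescence with signal-to-noise for each printed compound spot.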 As to conditions: higher = more signal.
For experiment [2], the system named is Human papillomavirus type 1a E7 protein (residues 1-88). Kind of experiment: HPV1a E7 small-molecule binders, primary screen, biochemical, small-molecule microarray, residues 1-88, 635 nm (AID 1129). As to conditions: small-molecule microarray binding, fluorescence 635 nm; higher = more signal.
Experiment [3] concerns the target Focal adhesion kinase 1 (Homo sapiens) (UniProt Q05397). The experiment in a line: PTK2 protein binding on printed compound slides – biochemical, small-molecule microarray, 635/667 nm fluorescence, BSA, DTT, primary screen (AID 1130).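 Also: composite of spot emission at 667 nm and signal to noise over triplicate slides.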 The following applies: 635 nm fluorescence, higher = more signal.
Experiment [4] has as its system Fibrinogen (Alexa647-labelled). Kind of experiment: Alexa647-fibrinogen binding to printed small molecules – biochemical, small-molecule microarray, 635/667 nm fluorescence, artefact control for SMM control-protein annotation, profiling panel (AID 1131).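 Also: z-score merges 667 nm fluorescence with per-spot signal-to-noise over triplicate slides.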 As to conditions: fibrinogen-A647 binding fluorescence, higher = more signal.
The target in experiment [5] is Follistatin (Homo sapiens) (UniProt P19883). Kind of experiment: FST protein binding to printed compounds – biochemical, small-molecule microarray, 635/667 nm fluorescence, primary screen (AID 1132). As to conditions: 635 nm fluorescence, higher = more signal.
Follistatin (Homo sapiens), sequence (P19883 whole entry, looked up): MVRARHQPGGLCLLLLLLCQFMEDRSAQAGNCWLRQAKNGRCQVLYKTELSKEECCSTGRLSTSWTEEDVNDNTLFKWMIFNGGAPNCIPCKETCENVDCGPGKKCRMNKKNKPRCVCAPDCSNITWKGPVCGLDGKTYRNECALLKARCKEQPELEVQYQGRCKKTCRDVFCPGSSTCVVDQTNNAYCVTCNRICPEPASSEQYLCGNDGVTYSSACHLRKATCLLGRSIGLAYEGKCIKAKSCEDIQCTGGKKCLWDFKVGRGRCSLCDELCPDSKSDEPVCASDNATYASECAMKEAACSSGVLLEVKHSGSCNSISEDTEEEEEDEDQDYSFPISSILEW
Experiment [6] concerns the target Fibroblast growth factor 2 (Homo sapiens) (UniProt P09038). The experiment in a line: basic fibroblast growth factor binding to printed compounds – biochemical, small-molecule microarray, 635/667 nm fluorescence, primary screen (AID 1133). The following applies: FGF2, fluorescence 635/667, higher = more signal.
The nature of experiment [7]: JC-1 mitochondrial potential readout, lung cancer cells – cell-based, A549, JC-1 fluorescence, basal, 24 h, 100 nL, profiling panel (AID 1138).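 Also: A549 lung adenocarcinoma cells under basal conditions with no added stimulus; test concentration not given here.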 The following applies: higher = more signal.
The test system of another experiment is Lefty1. Kind of experiment: Lefty1 protein binding to printed compounds – biochemical, small-molecule microarray, 635/667 nm fluorescence, primary screen (AID 1139). The following applies: fluorescence 635/667, higher = more signal.
The subject of experiment [8] is wheat germ agglutinin (Triticum aestivum), Alexa647-labelled. The experiment in a line: Alexa647-WGA lectin binding to printed small molecules – biochemical, small-molecule microarray, 635/667 nm fluorescence, artefact control for SMM control-protein annotation, profiling panel (AID 1140).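 Also: score merges 667 nm feature emission with signal to noise over triplicate slides.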 As to conditions: WGA-A647 binding, 635 nm fluorescence, higher = more signal.

Experiment [9] deals with Luciferin 4-monooxygenase (Photinus pyralis) (UniProt P08659). Kind of experiment: inhibition of purified Photinus pyralis luciferase – biochemical, luminescence, purified enzyme, 2006 set, primary screen (AID 1141).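 Also: cell-free assay with purified firefly luciferase at 100 ng per well in PBS; test concentration not given here.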 The following applies: purified firefly luciferase, SteadyGlo luminescence, 30 min; higher = more signal, called active from +8 up or from −8 down.
Luciferin 4-monooxygenase (Photinus pyralis), sequence (P08659 whole entry, looked up): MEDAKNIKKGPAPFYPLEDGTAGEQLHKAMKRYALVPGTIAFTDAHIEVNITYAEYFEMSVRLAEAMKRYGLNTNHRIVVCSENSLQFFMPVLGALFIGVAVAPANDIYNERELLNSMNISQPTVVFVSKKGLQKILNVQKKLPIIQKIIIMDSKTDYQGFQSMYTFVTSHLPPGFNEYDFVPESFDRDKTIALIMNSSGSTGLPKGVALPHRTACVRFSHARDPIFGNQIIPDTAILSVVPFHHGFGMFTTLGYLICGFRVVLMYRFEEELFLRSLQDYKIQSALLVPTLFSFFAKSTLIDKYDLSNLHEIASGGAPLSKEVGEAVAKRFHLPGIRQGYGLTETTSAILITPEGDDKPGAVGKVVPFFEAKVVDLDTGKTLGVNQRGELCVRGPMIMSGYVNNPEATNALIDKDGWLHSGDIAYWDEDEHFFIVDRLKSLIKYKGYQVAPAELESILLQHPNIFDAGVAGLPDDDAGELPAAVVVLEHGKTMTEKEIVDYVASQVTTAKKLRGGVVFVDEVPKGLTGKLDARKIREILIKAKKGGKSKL
Experiment [10] deals with Wnt5a (protein binding on small-molecule microarray). The experiment in a line: small molecules binding Wnt5a protein – biophysical, small-molecule microarray, 635/667 nm fluorescence, primary screen (AID 1142).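 Also: fluorescence read at 667 nm with signal to noise per printed feature.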 The following applies: 635 nm fluorescence, higher = more signal.
Experiment [11] in a line: ATP-based viability of Huh7 replicon cells – cell-based, CellTiter-Glo luminescence, basal, 48 h, cytotoxicity control for HCV replication inhibitor project, primary screen (AID 1143).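 Also: Huh7 hepatoma cells carrying a hepatitis C replication reporter with no stimulus; test concentration not given here.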 As to conditions: higher = more signal, called active from +8 up or from −8 down. A general note: A replicon is a self-replicating genome or part of one, used to study replication in cells.

Experiment [12] in a line: Pseudomonas biofilm growth suppression – PAO1 strain, BacTiter-Glo luminescence, LB-PBS, primary screen (AID 1144). As to conditions: P. aeruginosa PAO1 biofilm, 12 h, higher = more signal.
The nature of experiment [13]: basal CRE-LacZ reporter activity in PC12 – cell-based, unstimulated, primary screen (AID 1145). The following applies: no forskolin, luminescence, 4.5 h, higher = more signal, called active from +8 up or from −8 down.
A short description of experiment [14]: forskolin-driven CRE-LacZ activity in PC12 – cell-based, CRE-LacZ reporter, forskolin-stimulated, primary screen (AID 1146).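 Also: PC12 cells with 6xCRE LacZ reporter stimulated by forskolin 10 µM; beta-galactosidase reporter signal reflecting CREB driven transcription.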 As to conditions: luminescence, 4.5 h, higher = more signal, called active from +8 up or from −8 down.
Experiment [15] deals with Streptavidin (Streptomyces avidinii) (UniProt P22629). Kind of experiment: compounds binding control protein streptavidin – biophysical, small-molecule microarray, 635/667 nm fluorescence, artefact control for SMM compound annotation, primary screen (AID 1147).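 Also: signal reflects streptavidin binding to arrayed compounds as a control protein.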 As to conditions: higher = more signal.
Streptavidin (Streptomyces avidinii), sequence (P22629 whole entry, looked up): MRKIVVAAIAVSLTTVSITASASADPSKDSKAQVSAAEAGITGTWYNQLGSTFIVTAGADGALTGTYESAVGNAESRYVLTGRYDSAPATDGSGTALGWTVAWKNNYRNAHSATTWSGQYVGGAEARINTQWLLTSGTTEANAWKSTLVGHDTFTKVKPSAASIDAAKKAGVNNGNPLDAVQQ
A short description of experiment [16]: probe aInhba binding on compound microarray – biochemical, small-molecule microarray, 635/667 nm fluorescence, primary screen (AID 1148).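 Also: score merges 667nm spot fluorescence with signal-to-noise for antibody binding to printed compounds.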 As to conditions: higher = more signal.
The target of experiment [17] is Torsin-1A (Homo sapiens) (UniProt O14656). The experiment in a line: TOR1A wild-type binding on microarray – cell lysate, small-molecule microarray, lysate, 635/667 nm, primary screen (AID 1149). As to conditions: COS7 hTOR1A-WT lysate, 635 nm fluorescence, higher = more signal.
Torsin-1A (Homo sapiens), sequence (O14656 whole entry, looked up): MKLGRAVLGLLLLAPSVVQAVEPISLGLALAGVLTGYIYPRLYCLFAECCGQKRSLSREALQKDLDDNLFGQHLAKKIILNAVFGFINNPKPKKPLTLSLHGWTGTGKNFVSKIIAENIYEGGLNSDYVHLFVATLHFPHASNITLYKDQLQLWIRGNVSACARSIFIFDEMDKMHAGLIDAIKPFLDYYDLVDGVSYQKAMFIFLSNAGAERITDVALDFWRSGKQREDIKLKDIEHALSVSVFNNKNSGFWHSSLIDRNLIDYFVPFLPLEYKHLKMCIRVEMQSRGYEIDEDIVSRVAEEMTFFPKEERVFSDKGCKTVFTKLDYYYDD
For experiment [18] the target is unchanged. Kind of experiment: torsin A mutant lysate binding on microarrays – cell lysate, small-molecule microarray, COS7 lysate, 635/667 nm fluorescence, primary screen (AID 1150).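 Also: score pools 667 nm emission and signal to noise measuring lysate protein binding.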 As to conditions: COS7 hTOR1A mutant lysate, 635 nm fluorescence, higher = more signal.
Experiment [19] deals with Sonic hedgehog protein (Shh). The experiment in a line: Sonic hedgehog microarray binding compounds – biochemical, small-molecule microarray, 635/667 nm fluorescence, primary screen (AID 1151).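 Also: Shh protein binding to compounds spotted on small-molecule microarray slides; score combines spot fluorescence intensity with signal-to-noise across triplicate slides.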 The following applies: 635 nm fluorescence, higher = more signal.

Fibroblast growth factor 2 (Homo sapiens), sequence (P09038 whole entry, looked up): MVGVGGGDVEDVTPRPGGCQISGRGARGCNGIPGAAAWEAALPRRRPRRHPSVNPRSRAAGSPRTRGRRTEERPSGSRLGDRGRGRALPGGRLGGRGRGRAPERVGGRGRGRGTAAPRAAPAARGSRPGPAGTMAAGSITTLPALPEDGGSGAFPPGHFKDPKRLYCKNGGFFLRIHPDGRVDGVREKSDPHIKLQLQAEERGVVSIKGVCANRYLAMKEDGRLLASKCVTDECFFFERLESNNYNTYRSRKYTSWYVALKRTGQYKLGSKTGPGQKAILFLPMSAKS
Focal adhesion kinase 1 (Homo sapiens), sequence (Q05397 whole entry, looked up): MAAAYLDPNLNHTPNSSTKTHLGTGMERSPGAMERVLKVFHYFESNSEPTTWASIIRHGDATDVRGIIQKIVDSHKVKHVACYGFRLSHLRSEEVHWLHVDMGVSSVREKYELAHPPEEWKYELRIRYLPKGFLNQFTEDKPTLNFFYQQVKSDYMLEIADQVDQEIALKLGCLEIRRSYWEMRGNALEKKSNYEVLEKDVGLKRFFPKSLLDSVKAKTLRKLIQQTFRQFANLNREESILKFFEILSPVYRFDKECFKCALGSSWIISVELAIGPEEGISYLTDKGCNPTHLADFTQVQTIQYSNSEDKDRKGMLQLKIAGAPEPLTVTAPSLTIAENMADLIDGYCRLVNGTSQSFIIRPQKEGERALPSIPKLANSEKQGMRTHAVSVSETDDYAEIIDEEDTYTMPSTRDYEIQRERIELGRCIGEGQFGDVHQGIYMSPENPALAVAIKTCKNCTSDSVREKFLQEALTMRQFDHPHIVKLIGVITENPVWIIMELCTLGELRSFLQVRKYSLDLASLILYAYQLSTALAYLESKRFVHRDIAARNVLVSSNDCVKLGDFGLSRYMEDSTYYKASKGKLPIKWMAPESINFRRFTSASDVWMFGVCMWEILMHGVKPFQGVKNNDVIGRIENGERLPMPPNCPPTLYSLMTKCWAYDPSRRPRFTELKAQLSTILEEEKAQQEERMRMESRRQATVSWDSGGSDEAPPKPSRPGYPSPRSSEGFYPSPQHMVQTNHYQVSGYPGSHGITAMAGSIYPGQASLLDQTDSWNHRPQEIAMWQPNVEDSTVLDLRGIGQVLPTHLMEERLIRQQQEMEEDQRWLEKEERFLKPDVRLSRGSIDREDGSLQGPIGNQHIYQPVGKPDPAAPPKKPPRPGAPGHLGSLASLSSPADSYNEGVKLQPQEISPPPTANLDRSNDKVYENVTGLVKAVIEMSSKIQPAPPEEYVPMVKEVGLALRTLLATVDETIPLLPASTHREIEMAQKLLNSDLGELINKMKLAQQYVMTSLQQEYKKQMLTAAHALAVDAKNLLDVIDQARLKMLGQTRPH

Turning to `Cc1ccc(N2C(=O)c3ccccc3[C@@H](C(=O)NCC(F)(F)F)[C@@H]2c2ccc(CO)cc2)nc1`, the composite z-score in [1] is -1.37; in [2], -2.06; in experiment [3] it was -0.589; in [4] it was -1.4; in experiment [5] it was -2.06; in experiment [6], -0.59. Also, the composite z-score with Lefty1 is -3.17; in [8], -0.925; in experiment [10], 0.0023; in [15], -1.62; in experiment [16] it was 0.17; in the experiment with Torsin-1A (Homo sapiens) [17], -1.76. Besides, the composite z-score with Torsin-1A (Homo sapiens) [18] is -1.78; in [19] it was 0.0716. Also, the z-score in [7] is -0.913; in experiment [9], -0.642 (inactive); in [11] it was -0.977 (inactive); in experiment [12], 0.00438 (inactive); in [13], 0.791 (inactive); in experiment [14], 0.495 (inactive).
For the molecule `CN1C(=O)C2C=CC(C(O)c3ccc(N(C)C)cc3)N(Nc3ccc([N+](=O)[O-])cc3[N+](=O)[O-])C2C1=O` (stereo not given), the composite z-score in [1] is 1.54; in experiment [2], 1.23; in experiment [3], 0.171; in [4], 1.01; in experiment [5], 1.26; in [6] it was -0.0151. The composite z-score in the experiment on Lefty1 is -0.375; in experiment [8], 1.24; in experiment [10], 0.0988; in [15], 1.51; in experiment [16], 0.529; with Torsin-1A (Homo sapiens) [17], 0.977. Moreover, the composite z-score stood at 1.56 in the experiment with Torsin-1A (Homo sapiens) [18] and 0.262 in experiment [19]. For the same molecule, the z-score in experiment [7] was 0.469; in experiment [9], -1.2 (inactive); in experiment [11] it was 0.891 (inactive); in experiment [12] it was -0.202 (inactive); in experiment [13], 1.03 (inactive); in experiment [14], 0.0229 (inactive).
For `CCCNC(=O)[C@@H]1c2ccccc2C(=O)N(C2CCCCC2)[C@H]1c1ccc(CO)cc1`, the composite z-score in experiment [1] amounted to 2.26; in [2], 1.22; in experiment [3], 0.798; in experiment [4], 0.958; in [5], 0.927; in [6], 0.915. Besides, the composite z-score with Lefty1 is 0.443; in [8] it was 0.795; in [10], 0.15; in experiment [15] it was 0.573; in [16], 0.0589; with Torsin-1A (Homo sapiens) [17], -0.244. Besides, the composite z-score amounted to 0.0805 in the experiment with Torsin-1A (Homo sapiens) [18] and 0.573 in experiment [19]. Also, the z-score in experiment [7] was 0.888; in experiment [9], 0.311 (inactive); in experiment [11], -0.64 (inactive); in experiment [12], -0.255 (inactive); in experiment [13] it was -0.062 (inactive); in [14] it was -0.224 (inactive).
As to `CN1C(=O)C2C=CC(C(O)C3CC=CCC3)N(Nc3ccccc3)C2C1=O` (stereo not given), the composite z-score was 0.674 in experiment [1]; 1.14 in [2]; -0.198 in experiment [3]; 0.678 in experiment [4]; 1.28 in [5]; 0.769 in experiment [6]. The composite z-score is 1.29 with Lefty1; 1.24 in experiment [8]; 0.521 in [10]; 0.505 in experiment [15]; 0.208 in experiment [16]; 0.664 with Torsin-1A (Homo sapiens) [17]. The composite z-score with Torsin-1A (Homo sapiens) [18] amounted to 1.06; in experiment [19], 1.57. Further, the z-score is 0.883 in experiment [7]; 0.864 (inactive) in [9]; 0.758 (inactive) in experiment [11]; -0.269 (inactive) in experiment [12]; -0.333 (inactive) in experiment [13]; 0.0874 (inactive) in [14].
Turning to `CCOC(=O)C[C@H]1[C@H](OC(=O)Cc2ccc3c(c2)OCO3)[C@@H](NC(=O)c2ccc3ccccc3c2)c2cc(OCCCO)ccc2N1C(=O)Cc1ccc(OC)cc1`, the composite z-score in experiment [1] is -0.708; in [2], 0.836; in experiment [3], 0.211; in experiment [4], 0.561; in experiment [5], 0.413; in [6], 0.441. Moreover, the composite z-score in the experiment with Lefty1 was 0.55; in [8], 0.353; in [10], -0.0175; in [15] it was 0.348; in experiment [16] it was 0.386; with Torsin-1A (Homo sapiens) [17], 0.242. For the same molecule, the composite z-score in the experiment with Torsin-1A (Homo sapiens) [18] was found to be 0.485; in [19], 0.673. For the same molecule, the z-score in [7] was 0.751; in experiment [9], -0.953 (inactive); in experiment [11] it was -0.602 (inactive); in experiment [12], -0.0536 (inactive); in [13], 4.83 (inactive); in experiment [14], 0.135 (inactive).
